Compound activity as filed in PubChem.
Shown are actives, neighbours in structure and some others; about 19% of the full set was active somewhere.
TDP1 cell CPT: growth inhibition of DT40 Tdp1-/-;hTDP1 cells with camptothecin (screen for TDP1 inhibitors). chicken DT40 Tdp1-/-;hTDP1 cells + 20 nM CPT, ATP luminescence, 48 h. Potency, µM (highest dose often 46.2 µM), for the others: at the highest dose activity change, negative = growth inhibition, usual class: inhibitors. 12% of 420,000 active. AID 686979; further: potency means the concentration at half of the fitted maximal effect; nearly all actives have a fitted effect of over 55% in size
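Cell growth measured by CellTiter-Glo luminescence after a minimum 48 h, 37 C compound exposure with 20 nM CPT in Tdp1-knockout DT40 cells stably expressing hTDP1, seeded 400/well; qHTS titration format.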
ELG1 DNA repair: blocks ELG1-dependent DNA repair in HEK293T cells | HEK293T ELG1-luciferase reporter, luminescence, 16 h; DNA damage induced by 5-fluorouridine | Potency, µM (top dose mostly 46.1 µM), inactives show at the highest dose activity change, negative = inhibition, most hits filed as inhibitors | 2.3% of 330,000 active; further: potency means the concentration at half of the fitted maximal effect; nearly all actives have a fitted effect of over 55% in size
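DMSO vehicle served as the neutral condition. Each well held 2,000 cells given 5-fluorouridine plus compound; after 16 hr at 37 °C/5% CO2, ONE-Glo was added and luciferase measured 30 min later.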
HT1080-NT tox: kills 2HG-producing HT-1080-NT fibrosarcoma cells; 1.6% of 360,000 active; AID 686970; Potency, µM (series often up to 46.1 µM), inactives show at the highest dose activity, negative = less viability, usual class: cytotoxic; HT-1080-NT fibrosarcoma viability, CellTiter-Glo ATP luminescence, 48 h;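 further: NT is the 2HG producing partner of a matched IDH1 knockdown line; potency means the concentration at half of the fitted maximal effect; 0% = DMSO-treated cells and -100% = media-only wells without cells; nearly all actives have a fitted effect of over 55% in size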
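Luminescent CellTiter-Glo readout after 48 hours of compound exposure at 37 degrees C defined viability of HT-1080-NT cells. Activity was normalized to DMSO wells and cell-free media wells; concentration-response curves were fitted and assigned curve classes.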
DT40 TDP1 no CPT: qHTS for Inhibitors of human tyrosyl-DNA phosphodiesterase 1 (TDP1): qHTS in cells in absence of CPT | Potency, µM (top dose mostly 46.2 µM), for the others: top-dose activity change, negative = growth inhibition, hits mostly inhibitors | 15% of 420,000 active | DT40 Tdp1-/- hTDP1 cells, no CPT, ATP luminescence, 48 h; further: potency means the concentration at half of the fitted maximal effect; nearly all actives have a fitted effect of over 55% in size
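Seeded 400 DT40-hTDP1 cells/well (vehicle DMSO, no 20 nM CPT); pinned compounds; ≥48 hr at 37 °C; CellTiter-Glo luminescence as viability measure.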
HT1080 IDH1KD tx: HT-1080 IDH1 knockdown cell toxicity (counter line); HT-1080 IDH1 knockdown viability, ATP luminescence, 48 h; Potency, µM (titrated, usually from 46.1 µM), for inactives: top-dose activity, negative = toxicity, actives largely listed as cytotoxic; 2% of 360,000 active; AID 686971;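 further: potency means the concentration at half of the fitted maximal effect; 0% = DMSO wells and -100% = cell-free medium wells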
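CellTiter-Glo luminescence after 48 h compound exposure at 37 degrees C of IDH1-knockdown HT-1080 cells in 5% FBS RPMI. %Activity scaled between DMSO wells and cell-free media wells, with curves fitted and assigned curve classes.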
IL1B secr inh: inflammasome signaling inhibition, IL-1 beta readout; THP-1 LPS/ATP IL-1B secretion, AlphaLISA, 16 h; stronger effect = lower value; activity change, % at 57.5 µM; 4.7% of 360,000 active; in the data active means activity change below about -50%; inconclusive means mostly about -30% to -49%
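Secreted IL-1B measured by AlphaLISA bead assay after 16 h compound exposure of THP-1 cells; compounds (final up to 57.5 uM) added 1 h before LPS (250 ng/mL) and ATP (1.25 mM) stimulation; lower signal means less secretion.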
An asterisk follows results filed as active; ? = inconclusive; . = not tested or not shown; [ ] = remark or other dose. Unless noted, the call rests on the fitted dose curve; in most records, active means well fitted curve in the direction sought with a large enough effect; inconclusive means small, poorly fitted or top-dose-only effect, or another doubt; inactive means no such curve, though single readings can be large; an effect the other way counts as inactive or inconclusive. Unless noted, on the % scale 0 is the no-effect control and ±100 the full control effect.

SMILES | TDP1 cell CPT | ELG1 DNA repair | HT1080-NT tox | DT40 TDP1 no CPT | HT1080 IDH1KD tx | IL1B secr inh
NC(=NCCc1ccc(Cl)cc1)NS(=O)(=O)c1ccccc1 | ? | 12% | 1% | -24% | -12% | 1
Cc1ccc(NC(=O)N2CCCc3ccccc32)cc1C | -30% | ? | -11% | -23% | -16% | 10
N#Cc1ncc(-c2ccc3c(c2)OCCOCCOCCOCCO3)nc1C#N | 5.8µM* | 1% | 11% | 4.6µM* | 12% | -103*
COc1ccc(C2(C)NC(=O)N(CC(=O)Nc3ccc(Br)cc3F)C2=O)cc1OC (configuration not stated) | 3% | -16% | -18% | -8% | -10% | -19
COC(=O)c1c(N)n(-c2ccc(NC(C)=O)cc2)c2nc3ccccc3nc12 | 23µM* | ? | 9% | 21µM* | 10%[9.24 µM] | -52*
COc1cc(NC(=O)CNC(=O)Cn2c(C)cc3ccccc3c2=O)cc(OC)c1OC | 13µM* | -10% | 1% | 15µM* | -9% | 42
COc1ccc(-n2c(=O)c(-c3cc(F)cc(F)c3)nc3cncnc32)cc1 | 0% | . | . | 20% | . | .
COC(=O)C[C@@H]1CC[C@@H](NS(=O)(=O)c2ccc(OC)cc2)[C@@H](CO)O1 | 0% | . | 23% | 0% | 15% | 23
CCOC(=O)C1CCCN(CCC(=O)Nc2ccc(Br)cc2)C1 (configuration not stated) | ? | -1% | -2% | ? | -19% | -60*
O=C(CNc1cccc(S(=O)(=O)N2CCCC2)c1)Nc1cccc(C(F)(F)F)c1 | 10µM* | 9.2µM* | -3% | 12µM* | -22% | 0
COc1ccc(S(=O)(=O)N2CCC(C(=O)NN3CCCCC3)CC2)cc1 | 2% | . | -1% | -3% | 2% | 19
CC(C)(C)n1nnnc1C(c1cccc(C#N)c1)N1CCN2CCCC2C1 (configuration not stated) | -2% | 6% | 7% | -6% | 9% | -8
Cc1ccc2nc(Cl)c(/C=N/n3c(C)nnc3C)cc2c1 | ? | ? | 7% | 21µM* | 12% | 28
Cc1ccc(-c2nn(CC(=O)NCc3ccccc3)c3c2cnc2ccc(F)cc23)cc1C | -29% | . | . | 3% | . | .
COc1ccc(CCn2c(=S)[nH]c(=O)c3nccnc32)cc1OC | 6.3µM* | . | 3% | 3.2µM* | -5% | .
CCc1cc2c(COC(=O)c3c(C)noc3C)cc(=O)oc2cc1O | ? | -18% | -9% | 10µM* | -10% | 23
